We go through four molecules from PubChem BioAssay (Tox21).

Inconclusive results are not listed. Entries that show only a call come without a potency. The source made the active and inactive calls. Calls come from the whole dose curve.

The target of this experiment is Thyrotropin receptor (Homo sapiens) (UniProt P16473). The experiment can be described thus: qHTS assay to identify small molecule antagonists of the thyroid stimulating hormone receptor (TSHR) signaling pathway (AID 1259385). Note: nearly all actives have a fitted effect of over 20% in size. Conditions: TSHR-HEK293 cAMP HTRF, TSH-stimulated antagonist mode; series mostly up to 92.4 µM. Summed up: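 TSHR-HEK293 cells were plated and held 18 h at 37C/5% CO2, then given compound plus Ro20-1724 and stimulated with TSH at 1.5 ng/mL final. After 30 min at room temperature, cAMP was detected with cAMP-d2/anti-cAMP-cryptate (1 h) by fluorescence.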
Chain of Thyrotropin receptor (Homo sapiens) (P16473 whole entry, looked up): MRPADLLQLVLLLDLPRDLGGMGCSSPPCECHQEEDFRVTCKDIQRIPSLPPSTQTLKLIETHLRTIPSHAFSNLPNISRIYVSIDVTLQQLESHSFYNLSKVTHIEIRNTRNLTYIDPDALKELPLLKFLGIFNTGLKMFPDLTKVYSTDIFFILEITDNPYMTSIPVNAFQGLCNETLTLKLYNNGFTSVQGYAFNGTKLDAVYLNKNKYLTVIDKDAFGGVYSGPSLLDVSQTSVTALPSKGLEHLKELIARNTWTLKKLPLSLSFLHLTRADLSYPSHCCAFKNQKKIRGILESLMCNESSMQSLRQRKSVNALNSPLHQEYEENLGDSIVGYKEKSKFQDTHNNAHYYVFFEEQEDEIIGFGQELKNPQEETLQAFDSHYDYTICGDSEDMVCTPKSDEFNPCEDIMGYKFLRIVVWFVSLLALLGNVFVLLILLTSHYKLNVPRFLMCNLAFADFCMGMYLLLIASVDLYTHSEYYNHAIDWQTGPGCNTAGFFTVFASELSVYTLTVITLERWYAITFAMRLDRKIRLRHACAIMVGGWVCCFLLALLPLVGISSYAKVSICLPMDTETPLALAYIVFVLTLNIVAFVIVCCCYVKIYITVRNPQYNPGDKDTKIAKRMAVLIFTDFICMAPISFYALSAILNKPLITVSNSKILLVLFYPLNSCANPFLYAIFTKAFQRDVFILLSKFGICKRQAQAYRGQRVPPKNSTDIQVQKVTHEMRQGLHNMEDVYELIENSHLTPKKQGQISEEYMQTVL
(In qHTS, concentration-response curves come from the screen itself.)
As to `COCCC#N`, the Potency entry was “inactive”.

Consider `O=S(=O)(O)F`, for which the Potency result is “inactive”.

With `Cc1c([N+](=O)[O-])cc2c(c1[N+](=O)[O-])C(C)(C)CC2(C)C`, the Potency entry was “inactive”.

With `Cc1cccc(Cc2cnc[nH]2)c1C`, the Potency entry was “inactive”.
